Laboratory results published in PubChem BioAssay (Tox21).
Inconclusive results are not listed. The source made the active and inactive calls. Unless noted, calls follow the shape of the full dose curve.

Key:
[1] = Nuclear factor erythroid 2-related factor 2/antioxidant responsive element (Nrf2/ARE) small molecule agonists: qHTS cell viability counter screen in human keratinocytes (AID 1919968; active = well fitted curve in the direction sought with a large enough effect in the repeat runs; an effect the other way counts as inactive or inconclusive; also: nearly all actives have a fitted effect of over 55% in size)
Summary of the method: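 In human HaCaT keratinocytes stably expressing an ARE-driven luciferase, compound exposure lasted 23 h at 37 C under 5% CO2. Viable cells are quantified with a protease-based fluorogenic reagent (CellTiter-Fluor) read 1 h after addition.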

[2] = Nuclear factor erythroid 2-related factor 2/antioxidant responsive element (Nrf2/ARE) small molecule agonists: luciferase reporter gene qHTS assay in human keratinocytes (AID 1919969); also: nearly all actives have a fitted effect of over 35% in size
[3] = target: Gonadotropin-releasing hormone receptor (Homo sapiens) (UniProt P30968); experiment: Human gonadotropin-releasing hormone receptor (GnRHR) small molecule agonists, calcium flux assay in GnRHR-HEK293 cells (AID 1920063); also: nearly all actives have a fitted effect of over 35% in size
Chain of Gonadotropin-releasing hormone receptor (Homo sapiens) (P30968 whole entry, looked up): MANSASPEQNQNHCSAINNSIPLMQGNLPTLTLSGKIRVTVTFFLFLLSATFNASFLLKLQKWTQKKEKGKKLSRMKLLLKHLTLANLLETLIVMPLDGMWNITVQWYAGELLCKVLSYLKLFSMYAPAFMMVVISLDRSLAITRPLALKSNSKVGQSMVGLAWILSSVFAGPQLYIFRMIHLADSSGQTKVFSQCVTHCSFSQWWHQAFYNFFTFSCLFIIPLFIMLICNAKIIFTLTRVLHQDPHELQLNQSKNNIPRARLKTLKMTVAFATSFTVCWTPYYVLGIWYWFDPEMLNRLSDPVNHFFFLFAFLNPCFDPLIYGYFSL
Summary of the method: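 Intracellular calcium rise is the read-out: engineered human GnRHR HEK293 cells, dye-loaded, are exposed to DMSO-dissolved compounds and fluorescence at Ex/Em 480/540 is tracked for 3 min.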

[4] = target: KiSS-1 receptor (Homo sapiens) (UniProt Q969F8); experiment: Human kisspeptin (KISS1R) small molecule agonists, calcium flux assay in KISS1R-HEK293 cells (AID 1920064; active = well fitted curve in the direction sought with a large enough effect in the repeat runs; an effect the other way counts as inactive or inconclusive)
Chain of KiSS-1 receptor (Homo sapiens) (Q969F8 whole entry, looked up): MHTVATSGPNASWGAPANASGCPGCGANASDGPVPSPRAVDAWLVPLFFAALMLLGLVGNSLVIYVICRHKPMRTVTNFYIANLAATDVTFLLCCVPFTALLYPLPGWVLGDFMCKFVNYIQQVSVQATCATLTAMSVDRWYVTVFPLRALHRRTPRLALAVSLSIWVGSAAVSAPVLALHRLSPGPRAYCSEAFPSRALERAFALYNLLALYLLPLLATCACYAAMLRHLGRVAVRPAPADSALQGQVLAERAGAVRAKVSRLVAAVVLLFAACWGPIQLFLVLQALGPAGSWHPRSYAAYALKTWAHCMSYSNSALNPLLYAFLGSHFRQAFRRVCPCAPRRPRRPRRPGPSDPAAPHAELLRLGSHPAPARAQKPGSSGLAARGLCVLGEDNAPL
Summary of the method: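 Concentration-response testing used 15 concentrations in triplicate on human KISS1R-expressing HEK293 cells. Calcium-dependent fluorescence (Ex/Em 480/540) was followed kinetically for 3 min after compound transfer.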

[5] = G protein-coupled receptor (GPCR) small molecule agonists, calcium flux assay: HEK293 wild type cell line counter screen (AID 1920065)
Summary of the method: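 Fluorescence intensity signals activation. After overnight (18 h) culture and a 1 h calcium dye load at 37 C, compounds are added by pin tool and the plate read at 480/540 nm for 3 min in 1 s steps.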

[6] = p53 small molecule agonists, cell-based qHTS assay with human liver microsomes: qHTS cell viability counter screen (AID 1963579); also: nearly all actives have a fitted effect of over 45% in size
Summary of the method: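 Tox21 library compounds, delivered from DMSO stocks, were tested on p53RE-bla cells together with 0.5 mg/mL human liver microsomes and 0.5 mg/mL NADPH (final) over 16 h at 37 C; CellTiter-Glo luminescence served as the cytotoxicity measure.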

[7] = p53 small molecule agonists, cell-based qHTS assay with rat liver microsomes: qHTS cell viability counter screen (AID 1963580); also: nearly all actives have a fitted effect of over 45% in size
Summary of the method: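 Counter screen for cytotoxicity under metabolic activation: rat liver microsomes and NADPH, 0.5 mg/mL final each, added with compounds to p53RE-bla HCT-116 cells; 16 h at 37 C, then ATP luminescence read.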

[8] = p53 small molecule agonists, cell-based qHTS assay: qHTS cell viability counter screen (AID 1963581); also: nearly all actives have a fitted effect of over 45% in size
Summary of the method: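 Luminescence from CellTiter-Glo, reflecting ATP content, serves as the cytotoxicity measure; it is taken after the 2 h reporter substrate step in HCT-116 p53RE-bla cells dosed for 16 h at 37 C.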

[9] = target: 5-hydroxytryptamine receptor 2A (Homo sapiens) (UniProt P28223); experiment: 5-hydroxytryptamine receptor 2A (HTR2A) small molecule antagonists, cell-based qHTS assay (AID 1963586); also: nearly all actives have a fitted effect of over 45% in size
Chain of 5-hydroxytryptamine receptor 2A (Homo sapiens) (P28223 whole entry, looked up): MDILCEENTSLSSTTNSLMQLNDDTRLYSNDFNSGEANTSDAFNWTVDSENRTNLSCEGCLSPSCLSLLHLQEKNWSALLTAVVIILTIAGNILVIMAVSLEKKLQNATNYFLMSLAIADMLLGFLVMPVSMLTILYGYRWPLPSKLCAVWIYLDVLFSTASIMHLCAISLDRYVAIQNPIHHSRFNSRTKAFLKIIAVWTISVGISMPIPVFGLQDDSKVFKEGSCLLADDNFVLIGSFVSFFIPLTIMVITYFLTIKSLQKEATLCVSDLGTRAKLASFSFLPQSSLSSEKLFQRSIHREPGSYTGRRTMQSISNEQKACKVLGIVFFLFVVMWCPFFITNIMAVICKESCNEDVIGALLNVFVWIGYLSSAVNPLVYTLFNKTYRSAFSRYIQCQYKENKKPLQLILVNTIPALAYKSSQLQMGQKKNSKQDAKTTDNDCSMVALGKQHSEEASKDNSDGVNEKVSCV
Summary of the method: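 CHO cells stably expressing human HTR2A were plated for 18 h at 37 C, then loaded with calcium dye for 1 h. Compounds were preincubated 5 min at room temperature before DOI (4 nM solution) was added. Kinetic fluorescence was read for 3 min.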

[10] = target: 5-hydroxytryptamine receptor 2A (Homo sapiens) (UniProt P28223); experiment: 5-hydroxytryptamine receptor 2A (HTR2A) small molecule agonists, cell-based qHTS assay (AID 1963587); also: nearly all actives have a fitted effect of over 30% in size
Summary of the method: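 HTR2A-CHO cells, plated 18 h at 37 C/5% CO2, dye-loaded 1 h at 37 C; compounds in DMSO added by pin tool (agonist mode). Intracellular calcium flux read as kinetic fluorescence on FDSS over 2 min at 1 s intervals.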

[11] = target: Muscarinic acetylcholine receptor M1 (Homo sapiens) (UniProt P11229); experiment: Cholinergic receptor muscarinic 1 (CHRM1) small molecule antagonists, cell-based qHTS assay (AID 1963588); also: nearly all actives have a fitted effect of over 40% in size
Chain of Muscarinic acetylcholine receptor M1 (Homo sapiens) (P11229 whole entry, looked up): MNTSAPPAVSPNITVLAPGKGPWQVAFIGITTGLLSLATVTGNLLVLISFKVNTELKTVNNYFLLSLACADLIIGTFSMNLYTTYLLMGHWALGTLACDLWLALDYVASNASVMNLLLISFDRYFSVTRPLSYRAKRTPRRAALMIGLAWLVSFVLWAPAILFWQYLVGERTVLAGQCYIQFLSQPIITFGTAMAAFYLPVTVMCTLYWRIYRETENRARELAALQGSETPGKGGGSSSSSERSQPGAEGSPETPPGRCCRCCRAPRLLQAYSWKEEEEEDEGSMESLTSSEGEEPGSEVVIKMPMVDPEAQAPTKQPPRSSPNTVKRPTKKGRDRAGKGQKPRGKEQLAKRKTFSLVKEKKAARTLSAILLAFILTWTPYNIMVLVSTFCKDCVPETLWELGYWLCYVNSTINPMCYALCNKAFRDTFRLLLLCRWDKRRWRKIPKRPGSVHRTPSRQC
Summary of the method: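 Compounds were tested at 15 concentrations in three independent runs. Dye-loaded CHRM1-CHO cells were exposed 5 min at room temperature before stimulation by acetylcholine added at 50nM. Intracellular calcium was read kinetically on FDSS for 3 min.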

[12] = target: Muscarinic acetylcholine receptor M1 (Homo sapiens) (UniProt P11229); experiment: Cholinergic receptor muscarinic 1 (CHRM1) small molecule agonists, cell-based qHTS assay (AID 1963589); also: nearly all actives have a fitted effect of over 35% in size
Summary of the method: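 Fluorescent calcium dye reports M1 activation in stably transfected CHO cells. Compounds, 15 concentrations, added after 1 h dye loading at 37 C; kinetic reading at 1 sec intervals.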

[13] = cAMP Responsive Elements (CRE) small molecule antagonists, cell-based qHTS assay (AID 1963591; active = well fitted inhibition curve with a large enough effect in the signal ratio in the repeat runs, not every such curve was filed as active; the % refers to the signal ratio)
Summary of the method: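 Stimulation used NKH477 at a final 0.25 uM for 3 h in compound-treated CRE-bla HEK293T cells, seeded 18 h beforehand. Reporter activity was measured with LiveBLAzer B/G FRET substrate after 2 h at room temperature.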

[14] = target: Beta-2 adrenergic receptor (Homo sapiens) (UniProt P07550); experiment: Adrenergic beta2 receptor (ADRB2) small molecule antagonists, cell-based qHTS assay (AID 1963592); also: series mostly up to about 92 µM; nearly all actives have a fitted effect of over 50% in size
Chain of Beta-2 adrenergic receptor (Homo sapiens) (P07550 whole entry, looked up): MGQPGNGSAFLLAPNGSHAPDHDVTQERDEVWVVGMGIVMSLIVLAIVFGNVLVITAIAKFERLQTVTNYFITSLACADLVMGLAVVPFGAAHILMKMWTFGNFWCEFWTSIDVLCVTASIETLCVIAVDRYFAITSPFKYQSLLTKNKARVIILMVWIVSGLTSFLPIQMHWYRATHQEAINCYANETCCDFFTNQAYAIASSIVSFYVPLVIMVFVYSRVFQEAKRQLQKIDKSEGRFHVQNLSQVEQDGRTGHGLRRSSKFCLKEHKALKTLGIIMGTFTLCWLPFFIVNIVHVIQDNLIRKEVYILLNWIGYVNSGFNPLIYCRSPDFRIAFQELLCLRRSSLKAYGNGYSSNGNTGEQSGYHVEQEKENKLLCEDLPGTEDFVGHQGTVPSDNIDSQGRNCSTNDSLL
Summary of the method: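 Assay format: CHO-ADRB2 cells, 18-20hr seeding at 37C/5% CO2, then compound plus 1nM isoproterenol agonist mix for 0.5hr RT. Homogeneous time-resolved fluorescence cAMP detection after 1hr, expressed as 665/615 nm ratio.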

[15] = target: Beta-2 adrenergic receptor (Homo sapiens) (UniProt P07550); experiment: Adrenergic beta2 receptor (ADRB2) small molecule agonists, cell-based qHTS assay (AID 1963593);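 also: CHO cells stably overexpressing human ADRB2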
Summary of the method: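 CHO cells stably over-expressing ADRB2 were plated overnight at 37C, then dosed with compounds plus a stimulation mix containing 100uM IBMX and 25uM Ro-20-1724 for 0.5hr at room temperature. cAMP was measured by HTRF competition, 1hr.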

[16] = target: D(2) dopamine receptor (Homo sapiens) (UniProt P14416); experiment: Dopamine D2 receptor (DRD2) small molecule agonists, cell-based qHTS assay (AID 1963594); also: nearly all actives have a fitted effect of over 35% in size
Chain of D(2) dopamine receptor (Homo sapiens) (P14416 whole entry, looked up): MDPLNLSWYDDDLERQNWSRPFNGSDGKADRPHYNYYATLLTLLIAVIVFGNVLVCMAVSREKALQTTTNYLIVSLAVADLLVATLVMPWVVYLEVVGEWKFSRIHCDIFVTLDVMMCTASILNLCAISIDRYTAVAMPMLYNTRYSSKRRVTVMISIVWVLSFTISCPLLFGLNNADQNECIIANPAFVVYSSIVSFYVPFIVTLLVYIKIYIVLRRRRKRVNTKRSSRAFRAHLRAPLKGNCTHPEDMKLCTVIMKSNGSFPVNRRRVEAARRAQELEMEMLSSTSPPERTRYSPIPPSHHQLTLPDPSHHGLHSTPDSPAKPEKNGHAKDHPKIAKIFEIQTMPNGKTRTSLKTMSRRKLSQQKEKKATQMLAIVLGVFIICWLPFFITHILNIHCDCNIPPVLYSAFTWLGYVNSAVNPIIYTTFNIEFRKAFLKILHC
Summary of the method: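 HEK293 cells stably expressing DRD2 were cultured 24 h at 37 C, then given Ro20-1724 (0.1 mM final) and compounds for 10 min at room temperature. NKH477 (200nM) was then added for 30 min. cAMP was read by HTRF.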

[17] = target: D(2) dopamine receptor (Homo sapiens) (UniProt P14416); experiment: Dopamine D2 receptor (DRD2) small molecule antagonists, cell-based qHTS assay (AID 1963595; active = well fitted inhibition curve with a large enough effect in the signal ratio in the repeat runs, with a control signal flat; the % refers to the signal ratio)
Summary of the method: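 HEK293 cells stably expressing DRD2 were preincubated with 0.1 mM Ro20-1724, then with compound for 10 min at room temperature. Cells were stimulated with 200 nM NKH477 plus 12 nM quinpirole for 30 min, and cAMP was read by HTRF.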

[18] = cAMP Responsive Elements (CRE) small molecule agonists, cell-based qHTS assay (AID 1963590)
Summary of the method: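 Compound exposure lasted 3 h at 37 C/5% CO2 in CRE-bla HEK 293T cells grown in assay medium with 10% dialyzed FBS and 25 mM HEPES. Reporter signal came from LiveBLAzer B/G FRET substrate, 2 h, room temperature.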

Measured: Potency

O=C(O)C(O)C(O)C(=O)O (stereo not given)
not listed: [18]
inactive: all other assays above

CCNc1nc(NC(C)C(C)C)nc(SC)n1 (stereo not given)
not listed: [10] | [12] | [15]
inactive: all other assays above

CCNc1nc(Cl)nc(NC(C)(C)C)n1
not listed: [15] | [18]
inactive: all other assays above

CC(C)(N)Cc1ccc(Cl)cc1
not listed: [10]
inactive: all other assays above

CCc1cc2c(s1)-n1c(C)nnc1CN=C2c1ccccc1Cl
not listed: [10] | [11] | [13] | [15]
inactive: all other assays above

Cc1ccccc1CO[C@@H]1C[C@@]2(C(C)C)CC[C@]1(C)O2
not listed: [13] | [18]
inactive: all other assays above
